Results published in PubChem BioAssay (NCI).
About 79,000 compounds went through this panel and 15% of them were active in at least one assay; those are over-represented in the sample as a whole. A number with no mark means an inactive call. Calls of active or inactive are those of the source. No stated cut-off is given here; in the data, active means growth inhibition above about 70%; inactive means the rest.

assay: NCI Yeast Anticancer Drug Screen. Data for the mec2-1 strain (AID 157); conditions: S. cerevisiae mec2-1 strain, at 50.0 µM (retest, dose inferred, filed as 5.0), active compounds read high
In short: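 Compounds were applied to mec2-1 yeast cells. Their growth was then compared with that of vehicle-treated cultures to give growth inhibition.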

Row | Structure (SMILES) | growth inhibition
1 | COC(=O)C1C(c2ccccc2)=N[C@@H](c2ccccc2)[C@H]1C(=O)OC (stereo not given in full) | -2%
2 | CCCCCCCCCC(C)CC(=O)NCCCN(C)CCCCN(C)C (stereo not given) (tested in a mixture with another compound) | 68%
3 | Cc1ccc(N=C2SC(=S)N(CCC[N+](C)(C)C)C2=Nc2ccc(C)cc2)cc1 | 100% (active)
4 | N#CSc1ccc(O)c2ccccc12 | 87% (active)
5 | CCCCCC1OC(CCCCC)OC(CCCCC)O1 (stereo not given) | -19%
6 | ClC1(c2ccccc2)c2ccccc2-c2ccccc21 | 99% (active)
7 | CCN(CC)c1ccc(NC(CC(O)c2ccccc2)c2ccccc2)cc1 (stereo not given) | -1%
8 | CCCCCCC[n+]1ccc(C(=O)c2ccccc2)cc1 | 99% (active)
9 | O=c1[nH][nH]c(=O)c2c1nc(SCc1ccccc1)n2Cc1ccccc1 | 5%
10 | CCOC(=O)C(NNc1ccccc1)C(c1ccccc1)[P+](c1ccccc1)(c1ccccc1)c1ccccc1 (stereo not given) | 99% (active)
11 | CC(C)/C=C1\CCC(CN2CCOCC2)C1=O (stereo not given) | 26%
12 | CCc1cc2nc3c(=O)[nH]c(=O)nc-3n(CCN(CCO)CCO)c2cc1CC | 27%
13 | c1ccc2c(c1)OCC(CN1CCN(CC3COc4ccccc4O3)CC1)O2 (stereo not given) | 51%
14 | CNC(C)C(=O)c1ccc2ccc3ccccc3c2c1 (stereo not given) | 12%
15 | O=[N+]([O-])c1ccc(N=C(Cl)C(Cl)(c2ccccc2)c2ccccc2)cc1 | 97% (active)
16 | O=[N+]([O-])c1ccc2c(c1)Cc1cc(Cl)ccc1-2 | 5%
17 | CCCCCCOC(=O)Nc1ccc(S(=O)(=O)N2CCCCC2)cc1 | 56%
18 | CCCCCCCCCCCOc1cccc(N2C(N)=NC(N)=NC2(C)C)c1 | 96% (active)
19 | O=Nc1c(NO)c2ccccc2c2ccccc12 | 91% (active)
20 | CCCCCCCCCCCCCCCCOS(=O)(=O)O | 100% (active)

Row | Structure (SMILES) | growth inhibition
21 | CCCCCCCCCCCCCCCCCC[N+](C)(C)Cc1ccc(C[N+](C)(C)CCCCCCCCCCCCCCCCCC)cc1 | 7%
22 | NNc1ccc2ccccc2n1 | 93% (active)
23 | Cc1cc(NC(=S)SCc2ccc(F)cc2)c([N+](=O)[O-])cc1C | 99% (active)
24 | COC(=O)/C(=C\c1cn(C(C)=O)c2ccccc12)P(=O)(OC)OC | 70% (active)
25 | O=C(Nc1ccccc1)c1ccccc1O | 91% (active)
26 | CC(=O)c1c2c(cc3c1CC1(Cc4ccccc4C1=O)C3)CCC2 (stereo not given) | 88% (active)
27 | CC(=O)c1c(-c2ccco2)c(C#N)c(=S)n(C2OC(CO)C(O)C(O)C2O)c1-c1ccccc1 (stereo not given) | 17%
28 | CC1(C)OC2C(CO)OC(n3ncc(=S)[nH]c3=O)C2O1 (stereo not given) | 6%
29 | C=C(C)C1CC/C(C)=C/CCC2(C)OC2CC/C(CO)=C\C1O (stereo not given) | 96% (active)
30 | CC(C)CCSc1ncnc2nc[nH]c12 | 3%
31 | COC(=O)C1(Cc2ccc3c(c2)CCC3)Cc2ccc3c(c2C1O)CCC3 (stereo not given) | 96% (active)
32 | Nc1ccc(C(=O)NN2C(=O)C(Cl)C2c2cc(Br)cc(Br)c2O)cc1 (stereo not given) | 80% (active)
33 | COc1ccc(SC2=C(N(C)C(C)=O)C(=O)c3ccccc3C2=O)cc1 | 100% (active)
34 | O=[N+]([O-])c1ccc(N/N=C/CCCCCCCCCCBr)c([N+](=O)[O-])c1 | 1%
35 | O=C(c1ccccc1)c1cccc2ccccc12 | -2%
36 | O=S1(=O)CCc2ccccc2C(Br)C1Br (stereo not given) | 99% (active)
37 | CC(/C=N/NS(=O)(=O)c1ccc(C)cc1)=C(c1ccccc1)c1ccccc1 | 96% (active)
38 | Cc1cc(CC(O)(C(F)(F)F)C(F)(F)F)cc(CC(O)(C(F)(F)F)C(F)(F)F)n1 | 98% (active)
39 | O=S(=O)(c1cc(Cl)c(Cl)cc1Cl)N(CCCCCN(S(=O)(=O)c1cc(Cl)c(Cl)cc1Cl)S(=O)(=O)c1cc(Cl)c(Cl)cc1Cl)S(=O)(=O)c1cc(Cl)c(Cl)cc1Cl | -13%
40 | O=c1cc(-c2ccccc2)oc2ccc(-c3ccc4oc(-c5ccccc5)cc(=O)c4c3)cc12 | 16%

same assay, conditions: S. cerevisiae mec2-1 strain, at 50.0 µM, active compounds read high

Row | Structure (SMILES) | growth inhibition
41 | COC(=O)C1C(c2ccccc2)=N[C@@H](c2ccccc2)[C@H]1C(=O)OC (stereo not given in full) | -2.15%
42 | CCCCCCCCCC(C)CC(=O)NCCCN(C)CCCCN(C)C (stereo not given) (tested in a mixture with another compound) | 80.2% (active)
43 | Cc1ccc(N=C2SC(=S)N(CCC[N+](C)(C)C)C2=Nc2ccc(C)cc2)cc1 | 99.5% (active)
44 | N#CSc1ccc(O)c2ccccc12 | 91% (active)
45 | CCCCCC1OC(CCCCC)OC(CCCCC)O1 (stereo not given) | 6.6%
46 | ClC1(c2ccccc2)c2ccccc2-c2ccccc21 | 95.6% (active)
47 | CCN(CC)c1ccc(NC(CC(O)c2ccccc2)c2ccccc2)cc1 (stereo not given) | 5.8%
48 | CCCCCCC[n+]1ccc(C(=O)c2ccccc2)cc1 | 94.3% (active)
49 | O=c1[nH][nH]c(=O)c2c1nc(SCc1ccccc1)n2Cc1ccccc1 | -10.9%
50 | CCOC(=O)C(NNc1ccccc1)C(c1ccccc1)[P+](c1ccccc1)(c1ccccc1)c1ccccc1 (stereo not given) | 99.7% (active)
51 | CC(C)/C=C1\CCC(CN2CCOCC2)C1=O (stereo not given) | 28.4%
52 | CCc1cc2nc3c(=O)[nH]c(=O)nc-3n(CCN(CCO)CCO)c2cc1CC | 30.6%
53 | c1ccc2c(c1)OCC(CN1CCN(CC3COc4ccccc4O3)CC1)O2 (stereo not given) | 67%
54 | CNC(C)C(=O)c1ccc2ccc3ccccc3c2c1 (stereo not given) | 46.6%
55 | O=[N+]([O-])c1ccc(N=C(Cl)C(Cl)(c2ccccc2)c2ccccc2)cc1 | 96.7% (active)
56 | O=[N+]([O-])c1ccc2c(c1)Cc1cc(Cl)ccc1-2 | -13.9%
57 | CCCCCCOC(=O)Nc1ccc(S(=O)(=O)N2CCCCC2)cc1 | 28.1%
58 | CCCCCCCCCCCOc1cccc(N2C(N)=NC(N)=NC2(C)C)c1 | 99.5% (active)
59 | O=Nc1c(NO)c2ccccc2c2ccccc12 | 96.2% (active)
60 | CCCCCCCCCCCCCCCCOS(=O)(=O)O | 98.5% (active)

Row | Structure (SMILES) | growth inhibition
61 | CCCCCCCCCCCCCCCCCC[N+](C)(C)Cc1ccc(C[N+](C)(C)CCCCCCCCCCCCCCCCCC)cc1 | 35.3%
62 | NNc1ccc2ccccc2n1 | 52.5%
63 | Cc1cc(NC(=S)SCc2ccc(F)cc2)c([N+](=O)[O-])cc1C | 98.8% (active)
64 | COC(=O)/C(=C\c1cn(C(C)=O)c2ccccc12)P(=O)(OC)OC | 62.6%
65 | O=C(Nc1ccccc1)c1ccccc1O | 79.5% (active)
66 | CC(=O)c1c2c(cc3c1CC1(Cc4ccccc4C1=O)C3)CCC2 (stereo not given) | 42.8%
67 | CC(=O)c1c(-c2ccco2)c(C#N)c(=S)n(C2OC(CO)C(O)C(O)C2O)c1-c1ccccc1 (stereo not given) | 49.6%
68 | CC1(C)OC2C(CO)OC(n3ncc(=S)[nH]c3=O)C2O1 (stereo not given) | 10.7%
69 | C=C(C)C1CC/C(C)=C/CCC2(C)OC2CC/C(CO)=C\C1O (stereo not given) | 93% (active)
70 | CC(C)CCSc1ncnc2nc[nH]c12 | 53.5%
71 | COC(=O)C1(Cc2ccc3c(c2)CCC3)Cc2ccc3c(c2C1O)CCC3 (stereo not given) | 94.3% (active)
72 | Nc1ccc(C(=O)NN2C(=O)C(Cl)C2c2cc(Br)cc(Br)c2O)cc1 (stereo not given) | 94.2% (active)
73 | COc1ccc(SC2=C(N(C)C(C)=O)C(=O)c3ccccc3C2=O)cc1 | 99.7% (active)
74 | O=[N+]([O-])c1ccc(N/N=C/CCCCCCCCCCBr)c([N+](=O)[O-])c1 | 10.4%
75 | O=C(c1ccccc1)c1cccc2ccccc12 | 43%
76 | O=S1(=O)CCc2ccccc2C(Br)C1Br (stereo not given) | 99.6% (active)
77 | CC(/C=N/NS(=O)(=O)c1ccc(C)cc1)=C(c1ccccc1)c1ccccc1 | 55.5%
78 | Cc1cc(CC(O)(C(F)(F)F)C(F)(F)F)cc(CC(O)(C(F)(F)F)C(F)(F)F)n1 | 98.5% (active)
79 | O=S(=O)(c1cc(Cl)c(Cl)cc1Cl)N(CCCCCN(S(=O)(=O)c1cc(Cl)c(Cl)cc1Cl)S(=O)(=O)c1cc(Cl)c(Cl)cc1Cl)S(=O)(=O)c1cc(Cl)c(Cl)cc1Cl | 98.2% (active)
80 | O=c1cc(-c2ccccc2)oc2ccc(-c3ccc4oc(-c5ccccc5)cc(=O)c4c3)cc12 | 40.6%
